PKA-R1A act – activators of PKA-R1A holoenzyme, primary screen, biochemical, fluorescence polarization, Cy5-IP20, bovine R1A, mouse PKAc. cAMP-dependent protein kinase type I-alpha regulatory subunit (Bos taurus) + …. PKA-R1A dissociation; scaled: DMSO 0%, 113 µM cGMP 100%. activation, % at 11.4 µM. 340,000 tested, 0.083% active. AID 504707, 2011;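 active means percent activation above the mean of all tested compounds plus 3 SD, cut at about 19% in these data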;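 further: higher means more PKAc released from R1A so a rise in polarization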
TMEM16A act – TMEM16A chloride channel activators or potentiators, primary screen, cell-based, HTS. 340,000 tested, 0.3% active. B-score at 10 µM. HEK293 TMEM16A/YFP-H148Q/I152L, iodide quench fluorescence; hits give low values. Anoctamin-1 (Mus musculus), Q8BHY3;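 active means fluorescence-ratio B-score plate-corrected deviation score at least 3 library SD below zero, with starting fluorescence score within 5 deviations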;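 further: channel opened by trigger with iodide after compound preincubation; score built on the fluorescence ratio of max minus min over baseline; more negative score means more quench and so TMEM16A activation or potentiation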
Target sequence (Q8BHY3 whole entry, looked up): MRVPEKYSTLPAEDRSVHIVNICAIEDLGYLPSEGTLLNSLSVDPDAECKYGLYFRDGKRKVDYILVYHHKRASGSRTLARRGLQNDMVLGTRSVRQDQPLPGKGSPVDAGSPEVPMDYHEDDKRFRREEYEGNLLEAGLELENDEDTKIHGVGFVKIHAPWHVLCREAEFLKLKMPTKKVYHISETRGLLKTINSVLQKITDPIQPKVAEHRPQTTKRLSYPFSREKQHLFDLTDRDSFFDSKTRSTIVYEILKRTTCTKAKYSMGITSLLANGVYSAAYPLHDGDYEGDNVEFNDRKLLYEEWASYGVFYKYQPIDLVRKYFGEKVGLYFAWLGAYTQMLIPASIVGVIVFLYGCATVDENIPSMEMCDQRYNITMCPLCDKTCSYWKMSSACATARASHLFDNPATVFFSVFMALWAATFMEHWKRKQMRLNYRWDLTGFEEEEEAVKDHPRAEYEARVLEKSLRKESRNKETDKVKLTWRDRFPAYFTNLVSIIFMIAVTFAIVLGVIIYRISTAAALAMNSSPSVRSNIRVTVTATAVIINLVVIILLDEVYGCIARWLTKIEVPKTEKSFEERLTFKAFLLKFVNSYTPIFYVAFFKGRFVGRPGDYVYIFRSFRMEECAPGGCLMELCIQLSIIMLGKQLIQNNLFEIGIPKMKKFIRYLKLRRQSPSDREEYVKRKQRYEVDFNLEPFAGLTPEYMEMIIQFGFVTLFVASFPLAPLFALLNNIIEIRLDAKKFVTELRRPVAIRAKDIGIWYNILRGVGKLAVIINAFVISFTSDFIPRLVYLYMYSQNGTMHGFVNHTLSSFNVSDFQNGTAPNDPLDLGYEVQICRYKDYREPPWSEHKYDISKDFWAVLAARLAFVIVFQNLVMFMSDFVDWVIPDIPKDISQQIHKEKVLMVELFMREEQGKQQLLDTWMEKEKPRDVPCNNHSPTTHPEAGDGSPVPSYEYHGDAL
ANO1 block – TMEM16A chloride channel inhibitors, primary screen, cell-based, HTS; Anoctamin-1 (Mus musculus), Q8BHY3; HEK293 TMEM16A/YFP iodide influx fluorescence, ionomycin; normalized B-score (activity score, 25-100; higher = stronger inhibition) at 10 µM; 310,000 tested, 1.2% active;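 active means ratio plate-corrected score three or more library SD toward inhibition, starting fluorescence score within five deviations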;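 further: score derived from kinetic fluorescence span divided by baseline fluorescence per well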
PKA-R2B activ – activators of PKA-R2B holoenzyme, primary screen, biochemical, fluorescence polarization, Cy5-IP20, human | cAMP-dependent protein kinase catalytic subunit beta (Homo sapiens) + cAMP-dependent … | PKA-R2B holoenzyme dissociation; R2B truncated from residue 108, S112A mutant; 0% DMSO only, 100% 113 µM cGMP | activation, % at 11.4 µM | 340,000 tested, 0.079% active | AID 504700, 2011;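 active means activation above a cutoff set at the mean over all compounds plus 3 SD, cut at about 18% in these data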;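 further: higher means more holoenzyme dissociation and a rise in polarization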
CHT allo act – CHT positive allosteric modulators, primary screen, cell-based, membrane potential dye, choline EC20 | High affinity choline transporter 1 (Homo sapiens), Q9GZV3 | CHT-expressing cells; hits give high values; LV-AA mutant CHT in HEK293 cells | B-score at 10 µM | 310,000 tested, 0.49% active | AID 488977, 2010;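 active means initial fluorescence not abnormally high and integrated response B-score, plate-corrected, over 3 SD above library mean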
CHT inh – inhibitors of human choline transporter CHT; CHT-expressing cells, membrane potential dye, choline response; hits give low values; B-score at 10 µM; High affinity choline transporter 1 (Homo sapiens), Q9GZV3; 310,000 tested, 0.86% active;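 active means B-score over 3 SD under the library average, and starting fluorescence ratio not unusually high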;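 further: choline stimulus applied at its EC90 after an EC20 pre-addition; B-score computed on integrated fluorescence ratio after choline addition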
R2B FP artifact – fluorescence polarization artefacts, biochemical, artefact control for PKA-R2B activator project. AID 504796, 2011. shares compounds with PKA-R2B activ. FP artifact counterscreen. activation, % at 11.4 µM. 270 tested, 6% active; in the data active means activation above about 20%;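 further: Cy5 labelled IP20 peptide probe with compound but no PKA protein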
PKA-R2B confirm – activators of PKA-R2B holoenzyme, confirmation, biochemical, fluorescence polarization, human | shares compounds with PKA-R2B activ | PKA-R2B complex, activation | activation, % at 11.4 µM | 270 tested, 9% active | AID 504797, 2011; in the data active means activation above about 19%
* = called active by the depositor; i = inactive; nt = no result shown. Most compounds without a hit are left out; they make up all but 2.5% or so of the library.

SMILES | PKA-R1A act | TMEM16A act | ANO1 block | PKA-R2B activ | CHT allo act | CHT inh | R2B FP artifact | PKA-R2B confirm
COc1ccc(OC)c(CC(NC(C)=O)C(=O)NC2CCN(c3c(Cc4ccccc4)c(C)nc4ncnn34)CC2)c1 (configuration not stated) | 1.4 | i | i | 21.5* | i | i | 1.1 | -5.0
CC(=O)Nc1ccc(S(=O)(=O)NNC(=O)COc2cc(C)ccc2C(C)C)cc1 | 6.7 | i | i | 20.4* | i | i | 3.0 | -0.5
O=C(Nc1ccc(C(=O)O)cc1)/C(=C\c1ccco1)NC(=O)c1ccc(Br)cc1 | 0.4 | nt | nt | 23.6* | nt | nt | 4.0 | 1.0
CCOc1ccc(S(=O)(=O)N2CCC(C(=O)N3CCc4ccccc4C3)CC2)cc1 | -4.8 | i | i | 9.5 | i | i | nt | nt
COc1nc(N2CCCC2)nc(-n2nnc(C(C)=O)c2C)n1 | -12.5 | i | i | -7.9 | i | i | nt | nt
Oc1ccc(/C=N/Nc2ncnc3nc[nH]c23)cc1 | -4.3 | i | i | 22.1* | i | i | 1.5 | -4.7
O=C(COC(=O)COc1ccc(Cl)cc1)Nc1ccc2c(c1)OCCO2 | 0.6 | i | nt | 18.5* | nt | nt | 3.4 | 4.2
C=CCN(CCNP(=O)(OCC)OCC)CP(=O)(OCC)OCC | 15.9 | i | i | 20.4* | i | i | 3.6 | -0.3
O=C(CN(Cc1ccccc1F)S(=O)(=O)c1ccc(Cl)cc1)NCCC1=CCCCC1 | -4.0 | i | i | -0.8 | i | i | nt | nt
COc1cccc(/C=C2/NC(=O)NC2=O)c1OCC(=O)Nc1ccccc1 | -4.2 | i | i | -4.2 | i | i | nt | nt
Cn1c(N)c(C(=O)COC(=O)[C@H](Cc2ccccc2)N2C(=O)c3ccccc3C2=O)c(=O)n(C)c1=O | -0.3 | i | i | -11.0 | i | i | nt | nt
CCc1nnc(NC(=O)CCC(=O)NCCc2ccccc2)s1 | -12.7 | i | i | -7.7 | i | i | nt | nt
CC1CCCN(C(=O)C2CCN(c3nc(-c4ccccc4)nc4c3CCC4)CC2)C1 (configuration not stated) | 7.0 | i | i | -5.7 | i | i | nt | nt
O=C(Cc1cccc2ccccc12)NCC(=O)Nc1ccccc1F | 0.3 | i | i | -2.7 | i | i | nt | nt
Cc1ccc(C(=O)Nc2cc3[nH]c(=O)oc3cc2C)cc1 | -5.7 | i | i | 9.3 | i | i | nt | nt
CC1CN(Cc2nnc(-c3ccccc3)o2)CC(C)O1 (configuration not stated) | -3.5 | i | i | 22.3* | i | i | 4.5 | 2.2
CC(C)CN(CC(C)C)C(=O)Nc1cccc([N+](=O)[O-])c1 | -21.1 | i | i | -5.6 | i | i | nt | nt
CCC(=O)Nc1ccccc1N1CCN(c2ccc(F)cc2)CC1 | -2.8 | i | i | 18.9* | i | i | 1.7 | 3.5
CCOC(=O)/C(=N\Nc1ccc(Br)cc1)N1CCN(c2ccccc2OC)CC1 | -2.4 | i | nt | 21.0* | nt | nt | 1.1 | 2.9
NC(=O)C1CCN(c2nc(-c3cccs3)cs2)CC1 | -10.0 | i | nt | -12.1 | nt | nt | nt | nt
COc1ccc(N2CCN(C(=O)COC(=O)CC(NC(N)=O)c3ccc(Cl)cc3)CC2)cc1 (configuration not stated) | -1.2 | nt | nt | 4.9 | nt | nt | nt | nt
CCCn1ccnc1SC(C)C(=O)Nc1c(C)n(C)n(-c2ccccc2)c1=O (configuration not stated) | -0.2 | i | nt | -4.9 | nt | nt | nt | nt
CCOc1ccc(CC(=O)NCc2cn3c(C)csc3n2)cc1 | -2.3 | i | i | 21.8* | i | i | 0.2 | 3.9
COc1ccc(CNC(=O)c2n[nH]c3ccccc23)cc1OC | -10.3 | i | i | -6.1 | i | i | nt | nt
COc1cc(NC(=O)CC(C)S(=O)(=O)c2ccc3c(c2)NC(=O)CO3)cc(OC)c1OC (configuration not stated) | -6.5 | i | i | -9.2 | i | i | nt | nt
SMILES | PKA-R1A act | TMEM16A act | ANO1 block | PKA-R2B activ | CHT allo act | CHT inh | R2B FP artifact | PKA-R2B confirm
CCN1CCN(c2ccc(S(=O)(=O)N3CCOCC3)cc2NC(=O)c2ccc(F)cc2Cl)CC1 | -0.9 | i | i | 19.0* | i | i | 1.6 | 0.5
COc1ccc(/C=C2\SC(=O)N(CC(=O)NNC(=O)c3ccccc3O)C2=O)cc1 | 15.1 | i | i | 20.1* | i | i | 12.8 | 20.8*
COc1ccc(NC(=O)C2CCN(S(=O)(=O)c3ccccc3)CC2)cc1 | -0.3 | i | i | -1.0 | i | i | nt | nt
Oc1ccccc1OCC(O)c1ccccc1 (configuration not stated) | -10.0 | i | i | 18.5* | i | i | 5.3 | 3.4
O=C(Cc1cccs1)N1CCN(S(=O)(=O)c2cccc([N+](=O)[O-])c2)CC1 | -3.1 | i | i | -2.8 | i | i | nt | nt
CCN1CCN(c2sc(S(C)(=O)=O)nc2S(=O)(=O)c2ccc(C)cc2)CC1 | -15.5 | i | i | -6.8 | i | i | nt | nt
CC1(C)N=C(N)N=C(N)N1CCCCc1ccccc1 | 0.6 | i | nt | -3.3 | nt | nt | nt | nt
COc1ccc(S(=O)(=O)N2CCC(C(=O)Nc3c(F)cccc3F)CC2)cc1 | -5.2 | i | i | 21.4* | i | i | 2.7 | 1.4
O=C(CCS(=O)(=O)c1ccc(F)cc1)Nc1nnc(-c2ccc(F)cc2)o1 | -6.6 | i | i | 19.0* | i | i | -2.0 | 0.7
CC1C(=O)Nc2ccccc2N1C(=O)c1ccccc1 (configuration not stated) | -5.2 | i | i | 19.8* | i | i | 5.7 | 1.1
CC(OC(=O)c1ccc(Cl)c(S(=O)(=O)N2CCCC2)c1)C(=O)NC1CCCCC1C (configuration not stated) | nt | nt | i | nt | i | i | nt | nt
CCN(CC)CC(O)COc1ccccc1C(=O)CCc1ccccc1 (configuration not stated) | -2.0 | i | i | -3.2 | i | i | nt | nt
CC(=O)N(c1ccc(Cl)cc1)c1nc(C)cc(C)c1C#N | 5.9 | i | i | 20.1* | i | i | 0.6 | 2.7

High-throughput results: PubChem BioAssay, several laboratories
